# Screening results (PubChem)
# KB-V1 MDR tox: kills drug-selected multidrug resistant KB-V1 cells; KB-V1 MDR cells viability, CellTiter-Glo, 72 h; Potency, µM (series often up to 46.1 µM), actives largely listed as cytotoxic; 400,000 tested, 3.4% active; AID 1347076; also: % is scaled to controls: 0 for no effect and ±100 for the full control effect; nearly all actives have a fitted effect of over 60% in size
#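 Luminescent ATP read-out (CellTiter-Glo, 10 min) measures survival of drug-selected KB-V1 MDR cells after 72 h, 37 degrees C compound exposure. Medium: phenol-red-free DMEM, 10% FBS. Values from fitted concentration-response curves.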
# HT1080 IDH1KD tx: toxicity to HT-1080 IDH1 knockdown cells (counter line); 360,000 tested, 2% active; AID 686971; HT-1080 IDH1 knockdown viability, ATP luminescence, 48 h; Potency, µM (doses to about 46.1 µM), inactives show at the highest dose activity, negative = toxicity, usual class: cytotoxic;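 also: 0% = DMSO wells and -100% = cell-free medium wells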
#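 CellTiter-Glo luminescence after 48 h compound exposure at 37 degrees C of IDH1-knockdown HT-1080 cells in 5% FBS RPMI. %Activity scaled between DMSO wells and cell-free media wells, with curves fitted and assigned curve classes.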
# SW480 rerep: induces DNA re-replication in SW480 colon adenocarcinoma cells; SW480 DNA re-replication, Hoechst DNA content imaging, 48 h; Potency, µM (highest dose often 46.1 µM), for the others: at the top dose re-replication activation, actives largely listed as activators; 340,000 tested, 1.8% active; AID 624297; also: % of control where 0% means no effect; nearly all actives have a fitted effect of over 55% in size
#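 Cells (250 per well) received 23 nL compound or DMSO by pin tool and were kept 48 hr at 37 C, 5% CO2. Nuclei were then stained with Hoechst for 40 min and scanned for DNA content.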
# KB-3-1 cytotox: kills parental KB-3-1 adenocarcinoma cells. KB-3-1 viability, CellTiter-Glo ATP luminescence, 72 h. Potency, µM (titrated, usually from 46.1 µM), hits mostly cytotoxic. 400,000 tested, 1.4% active. AID 1347075; also: % is scaled to controls: 0 for no effect and ±100 for the full control effect; nearly all actives have a fitted effect of over 60% in size
#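 Here the drug-naive KB-3-1 line serves as comparator for MDR sub-line selectivity; cells received compound titrations, 72 h at 37 °C, then CellTiter-Glo readout.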
# MCF10A rereplic: induces DNA re-replication in MCF 10a normal breast cells | 350,000 tested, 2.9% active | Potency, µM (top dose mostly 46.1 µM), for inactives: top-dose activity, positive = re-replication, actives largely listed as activators | AID 624296 | MCF 10A DNA re-replication, Hoechst nuclear intensity, 48 h; also: % of control where 0% means no effect; nearly all actives have a fitted effect of over 50% in size
# HT1080-NT tox: kills 2HG-producing HT-1080-NT fibrosarcoma cells. HT-1080-NT fibrosarcoma viability, CellTiter-Glo ATP luminescence, 48 h. Potency, µM (series often up to 46.1 µM), for inactives: at the highest dose activity, negative = less viability, hits mostly cytotoxic. 360,000 tested, 1.6% active;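 also: NT is the 2HG producing partner of a matched IDH1 knockdown line; 0% = DMSO-treated cells and -100% = media-only wells without cells; nearly all actives have a fitted effect of over 55% in size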
#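 Toxicity toward the 2HG-producing NT line was scored as %Activity, normalised to DMSO and no-cell wells, from CellTiter-Glo luminescence after 48 hours' treatment.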
# * hit, by the source's call; i = inactive; u = inconclusive; x = not tested or not shown; ! = repeats disagree; [ ] = another dose, or the depositor's remark. This is a sample that favours compounds with a hit; in the whole collection about 7.9% have one here. Calls follow the shape of the dose curve; as a rule, active = well fitted curve in the direction sought with a large enough effect; inconclusive = small, poorly fitted or top-dose-only effect, or another doubt; inactive = no such curve, though single readings can be large; an effect the other way counts as inactive or inconclusive. Potency is read from the fitted curve at half-maximal effect.
SMILES,KB-V1 MDR tox,HT1080 IDH1KD tx,SW480 rerep,KB-3-1 cytotox,MCF10A rereplic,HT1080-NT tox
COC(=O)C(C(=O)OC)C1C=CCN(C(C)=O)C1 (stereo unspecified),i,5%,-4%,i,-21%,4%
CCCOc1ccc(/C=C/C(=O)Nc2sc3c(c2C(=O)OCC)CCC(C)C3)cc1OC (stereo unspecified),i,x,x,i,x,x
O=C(CCl)N1CCCC1c1ccc2c(c1)OCCO2 (stereo unspecified),u,18µM*,u,u,19%,23µM*
CC1=Nc2cc(C(=O)NCC3CCCO3)ccc2Sc2ccc(C)cc21 (stereo unspecified),i,u,1µM*,u,2.1µM*,8%
COc1ccc2ccccc2c1CNC(C)CCc1ccccc1 (stereo unspecified),i,18µM*,u,i,u,u
O=C(Nc1ccccc1)C1Cc2c(-c3cccc(F)c3)ccnc2O1 (stereo unspecified),i,-16%,x,i,x,4%
Cc1ccc(C(=O)NC(=S)N2CCN(c3cc(C)ccc3C)CC2)cc1,u,-16%,-6%,i,u,-10%
Cc1ccc(S(=O)(=O)NNC(=O)Nc2ccccc2F)c(C)c1,u,8%,1%,i,-2%,8%
CC(=O)C1=CCC(c2ccccc2)N(S(C)(=O)=O)C1 (stereo unspecified),u,16%,x,i,x,19%
O=C(/C=C/c1cccc([N+](=O)[O-])c1)c1ccco1,i,0%,u,i,136%,-19%
CCOc1ccc(-c2cn3c(n2)sc2cc(C(=O)NCCCN4CCCCCC4)ccc23)cc1,u,x,x,i,x,x
Clc1cccc(Nc2ncnc3ccc(Br)cc23)c1,u,u,3%,i,8%,7.9µM*
CC(C)C(=O)Nc1ncc(Cc2ccccc2Cl)s1,i,-15%,0%,i,3%,-1%
COc1cc(Cl)c(C)cc1NS(=O)(=O)c1c(C)nc2sccn2c1=O,u,x,x,i,x,x
COc1ccc(-c2cc3ncc(C(C)=O)c(C)n3n2)cc1,i,-1%,-4%,i,-3%,-4%
CC(=O)c1c(C)[nH]c(C(=O)NCc2ccccc2F)c1C,i,6%,-5%,i,-4%,10%
Cc1cccc(-c2nc3nc(C)cc(NCc4ccccc4Cl)n3n2)c1,u,x,x,i,x,x
Cc1cc(N/N=C/c2ccc(N(C)C)cc2)nc(NCc2ccccc2)n1,i,8%,21µM*,i,8.2µM*,8%
CCSc1nnc([C@H](Cc2ccccc2)NC(=O)OC(C)(C)C)o1,16µM*,-14%,2%,i,7%,3%
CC(=O)N1CCN(c2cccc(Nc3nn4c(=O)c5ccccc5nc4s3)c2)CC1,i,x,x,i,x,x
Cc1ccn(-c2ccc([N+](=O)[O-])cc2)n1,i,1%,21µM*,i,-183%[0.0737 µM],0%
CN(/N=C\c1ccc(O)c(O)c1)c1nc(-c2ccccc2)cc(-c2ccccc2)n1,u,u,18µM*,i,u,u
Cc1cc(OCC(=O)N2CCN(c3ccccn3)CC2)c(C)cc1Br,u,3%,0%,i,17%,1%
Cc1cccc(NC(=O)c2cccc3c2C(=O)c2ccccc2-3)c1,6.5µM*,10%,-1%,i,22%,5%
COc1ccc(NC(=O)C(C2CC2)n2c(=O)c(-c3cc4ccccc4[nH]3)nc3ccccc32)cc1 (stereo unspecified),i,15µM*,x,i,x,u
